Shown are actives, neighbours in structure and some others; about 3.6% of the full set was active somewhere.
Abeta rescue = compounds reversing amyloid beta toxicity in yeast. yeast expressing A-beta42, growth rescue, OD600, 48 h; response scale: 0% DMSO, 100% iron-clioquinol control. actives 0.063% (n = 410,000). Potency, µM (titrated, usually from 46.1 µM), hits mostly activators; note: nearly all actives have a fitted effect of over 55% in size
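Growth rescue measured by 600 nm absorbance after 48 h yeast culture at 30 C with compound. Values normalized between DMSO and an equimolar ferric chloride plus clioquinol control.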
ClpP mod = qHTS Assay for Activators of ClpP | purified B. subtilis ClpP, FRET peptide cleavage, 20 min | AID 651965, 2013 | actives 1.9% (n = 340,000) | Potency, µM (doses to about 57.5 µM) | ATP-dependent Clp protease proteolytic subunit (Bacillus subtilis (strain 168)), P80244; active = well fitted falling curve with a large enough effect; inconclusive = small, poorly fitted or top-dose-only effect; inactive = no such curve, though single readings can be large or run the other way; note: the source files actives as falling curves though it sought activators and does not explain the sign; nearly all actives have a fitted effect of over 65% in size
Target sequence (P80244 whole entry, looked up): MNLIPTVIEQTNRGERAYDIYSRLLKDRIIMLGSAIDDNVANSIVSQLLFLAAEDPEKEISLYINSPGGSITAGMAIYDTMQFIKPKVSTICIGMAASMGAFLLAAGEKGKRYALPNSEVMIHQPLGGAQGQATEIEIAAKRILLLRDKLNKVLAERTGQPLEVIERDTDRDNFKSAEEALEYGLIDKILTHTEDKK
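Purified B. subtilis ClpP, 10 microg/mL final in Tris/HCl pH8 with KCl, BSA, glycerol and Tween-20, cleaved an Abz/nitrotyrosine-quenched decapeptide. Fluorescence (ex 320, em 430) was read at 0 and 20 min at room temperature. Delta was normalized to 5.8 microM ADEP and DMSO/no-enzyme controls.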
FUS suppressor = rescues growth of FUS-expressing yeast; actives 0.24% (n = 390,000); S. cerevisiae FUS-expressing, growth rescue, OD600, 24 h; Potency, µM (top dose mostly 76.6 µM), hits mostly activators; note: nearly all actives have a fitted effect of over 55% in size
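Yeast FUS proteinopathy model; galactose-induced FUS (2%), starting OD 0.005. Cpds in dilution series, 24hr, 30C, 99% humidity. Abs 600 nm growth. Pos ctrl CP55940 (top 92uM final); neg ctrl DMSO.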
Mm-Cpn inhibitor = M. maripaludis TRiC chaperonin inhibition; purified Mm-Cpn ATPase, ADP Transcreener TR-FRET; Potency, µM (doses to about 76.9 µM), hits mostly inhibitors; actives 0.031% (n = 330,000); note: nearly all actives have a fitted effect of over 80% in size
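Purified archaeal chaperonin (25 nM final) was preincubated with compound for 10 min at 37°C, then ATP (10 uM final) was added for 30 min at 37°C in Tris pH 7.4/KCl/MgCl2/DTT buffer. ADP was quantified by HTRF Transcreener TR-FRET.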
TDP-43 yeast inh = inhibitors of TDP-43 toxicity in yeast; TDP-43 expressing yeast growth rescue, BacTiter-Glo, 24 h; actives 1.8% (n = 410,000); Potency, µM (doses to about 46.1 µM), hits mostly activators; note: nearly all actives have a fitted effect of over 50% in size
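Yeast expressing TDP-43 (pregrown in raffinose, seeded at OD600=0.02 in galactose medium) exposed to compounds 24 hr at 30 deg C. Growth read by BacTiter-Glo luminescence; rescue of toxicity appears as increased signal.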
aSyn rescue = inhibitors of alpha-synuclein toxicity in yeast; Potency, µM (highest dose often 46.1 µM), hits mostly activators; actives 0.14% (n = 370,000); Yeast expressing alpha-synuclein, growth rescue, BacTiter-Glo, 24 h; AID 652106; note: nearly all actives have a fitted effect of over 65% in size
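Readout is rescue of growth in alpha-synuclein-expressing yeast, so inhibitors of toxicity appear as activators. Growth after 24 hr at 30 deg C in galactose medium is quantified by luminescence.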
Hits are given with their value; i = inactive; ? = inconclusive; nt = no result given; ! = not confirmed by another sample; [ ] = remark or other dose. Unless noted, calls come from the whole dose curve; as a rule, active = well fitted curve in the direction sought with a large enough effect; inconclusive = small, poorly fitted or top-dose-only effect, or another doubt; inactive = no such curve, though single readings can be large; an effect the other way counts as inactive or inconclusive.

SMILES | Abeta rescue | ClpP mod | FUS suppressor | Mm-Cpn inhibitor | TDP-43 yeast inh | aSyn rescue
CCOC(=O)NC(=O)COC(=O)c1ccc(Sc2ncn[nH]2)c([N+](=O)[O-])c1 | i | 15.8µM | i | i | i | i
O=C(CSc1nnc(-c2ccncc2)n1-c1ccccc1)Nc1cccc2ccccc12 | nt | nt | i | nt | nt | nt
Cc1ccc(NC(=O)C(=O)NCCc2sc(-c3ccc(Cl)cc3)nc2C)cc1C | i | i | i | nt | i | nt
CCc1nnc(NC(=O)c2nc(SCc3ccccc3F)ncc2Cl)s1 | i | i | i | nt | 18µM | nt
O=C(O)c1cc(NCc2ccc(F)cc2)ccc1N1CCOCC1 | i | 32µM | i | i | i | i
Cc1nnc(NC(=O)c2nc(SCc3ccccc3F)ncc2Cl)s1 | i | i | ? | nt | 16µM | nt
COc1ccc(NC(=O)c2cc(S(=O)(=O)NCC3COc4ccccc4O3)ccc2F)cc1 (centres undefined) | i | i | ? | i | 35µM | i
COc1ccc(Cn2ccc3nc(C)c(C(=O)Nc4ccc(OC)c(OC)c4)cc3c2=O)cc1 | i | i | i | nt | i | nt
COC(=O)c1cc(NC(=O)CC2C(=O)OCCN2Cc2ccccc2)cc(C(=O)OC)c1 (centres undefined) | i | i | i | nt | ? | nt
CCCn1nc(C(=O)Nc2ccc(S(=O)(=O)Nc3nccs3)cc2)c2ccccc2c1=O | i | 25µM | ? | i | i | i
COc1cccc(CNC(=O)CN2C(=O)COc3ccc(S(=O)(=O)Nc4ccccc4)cc32)c1 | i | i | ? | nt | i | nt
CNc1cncc(-c2ccc(OC)c(OC)c2)n1 | i | i | i | nt | i | 7.9µM
Cc1ccc(N2CCN(C(=O)c3ccc4c(Cl)c5c(nc4c3)CCCC5)CC2)c(C)c1 | i | i | i | nt | i | nt
Cc1cc(N2CCCCCC2)nc2ccc(F)cc12 | i | 28µM | i | nt | i | i
O=C(O)c1cccc(-c2ccc3c(c2)OCO3)c1 | i | i | i | i | 13µM | i
COc1ccccc1N1CCN(C2CC(=O)N(c3cccc(Br)c3)C2=O)CC1 (centres undefined) | i | nt | i | i | i | i
COc1ccc2oc(-c3ccccc3)c(C(=O)N3CCOCC3)c2c1 | i | 28µM | i | i | ? | i
CC(C)c1ccc2c(c1)-c1ccccc1S(=O)(=O)N2CC(=O)N1CCCCC1 | i | i | ? | nt | i | nt
Brc1ccc(CSc2nnc(SCc3ccccc3)s2)cc1 | nt | nt | i | nt | nt | nt
COc1cccc(C2C(C(=O)Nc3ccc(Cl)cc3)=C(C)Nc3c(C(=O)Nc4ccccc4)cnn32)c1OC (centres undefined) | ? | 28.2µM | ? | nt | i | nt
COc1ccccc1N1C(=O)c2ccccc2NC1c1cc(OC)c(OC)c(OC)c1 (centres undefined) | i | nt | i | i | i | i
CC(=O)N1CCc2cc(S(=O)(=O)CCC(=O)O)ccc21 | i | 31.6µM | i | i | i | i
Cc1cc(C)c(/C=C(\C#N)C(N)=S)c(C)c1 | i | i | i | i | 11.2µM | i
c1csc(-c2nc3c4ccccc4c4ccccc4c3[nH]2)c1 | i | 39.8µM | i | i | 20µM | i
Cn1cc(-c2cccc(Cl)c2)cc(C#N)c1=O | i | nt | i | i | i[9.22 µM] | i
SMILES | Abeta rescue | ClpP mod | FUS suppressor | Mm-Cpn inhibitor | TDP-43 yeast inh | aSyn rescue
CC(=O)c1cccc(NC(=O)C(OC(=O)/C=C/c2ccc3c(c2)OCO3)c2ccccc2)c1 (centres undefined) | i | 28.2µM | i | i | i | i
COc1ccc(C(C)(NC(C)=O)c2nc(-c3ccc(F)c(Cl)c3)cs2)cc1 (centres undefined) | i | i | ? | nt | 35.5µM | i
O=C(CCC1N=C2c3ccccc3N=C(SCc3ccc(Cl)cc3)N2C1=O)NCCc1ccccc1 (centres undefined) | i | i | 32µM | nt | i | nt
Oc1c(C(c2ccccn2)N2CCC(Cc3ccccc3)CC2)cc(Cl)c2cccnc12 (centres undefined) | i | nt | 25.1µM | i | i[9.22 µM] | i
Cc1ccc(-n2nc3ccc(NC(=O)c4ccc5c(c4)OCO5)cc3n2)cc1 | i | 14.1µM | i | i | i | i
Cc1ccccc1Cn1c(=O)n(CCC(=O)NCc2ccco2)c(=O)c2sccc21 | i | i | i | nt | i | nt
Cc1ccc(S(=O)(=O)NCCNc2ccc([N+](=O)[O-])cc2)cc1 | i | i | i | i | i | i
CC1=C(c2ccc(C)c(C)c2)S(=O)(=O)N=C1N1CCC(C(=O)NCc2ccc(N(C)C)cc2)CC1 | i | i | i | nt | i | nt
COc1ccc(CCNC(=O)c2oc3ccccc3c2C)cc1 | i | i | i | i | i | i
CCC[N+](C)(C)c1ccc(/C=C/c2ccncc2)cc1 | nt | i | nt | nt | nt | nt
CC(C)CN(Cc1c(O)ccc2c3c(c(=O)oc12)CCC3)CC(C)C | i | 13µM | i | i | i | i
Cc1ccc(NC(=O)c2cc3cc(OC(F)(F)F)ccc3[nH]2)cc1 | i | i | i | i | i | i
COc1cc(/C=C(\C#N)C(=O)N2CCOCC2)ccc1OCc1ccccc1 | i | nt | i | i | i | i
CC(C)CCn1c(=O)c2sccc2n2c(CCCC(=O)NC3CCC(C)CC3)nnc12 (centres undefined) | i | i | i | nt | i | nt
COc1ccc2sc(N(Cc3cccnc3)C(=O)COc3ccccc3)nc2c1 | i | i | i | nt | i | nt
Cn1c(CO)c(-c2ccccc2)c2cc([N+](=O)[O-])ccc21 | i | i | i | i | 14.1µM | i
Cc1coc2cc3oc(=O)c(CC(=O)NCCc4ccccc4)c(C)c3cc12 | i | i | i | nt | i | nt
C/C(=N\NC(=O)c1cc2ccccc2cc1O)c1ccccn1 | ? | nt | i | i | i | 10µM
O=C(NCCc1ccccc1)c1cc2ccccc2oc1=O | i | i | i | i | i | i
Cc1cc(=O)oc2cc(O)ccc12 | i | i | i | nt | i | i
C/C(=C\C(=O)c1ccccc1)Nc1ccc(O)cc1 | i | i | nt | i | i | i
C[C@H](NC(=O)c1nc[nH]c1C(=O)N[C@@H](Cc1ccccc1)C(=O)OC(C)(C)C)c1ccccc1 | i | i | ? | nt | i | i
CCCCNC(=O)c1cccc(NC(=O)c2nsc3ccccc23)c1 | i | i | i | nt | ? | nt
CCOC(=O)c1c(NC(=O)c2ccco2)n(C2CCCCC2)c2nc3ccccc3nc12 | i | 28µM | i | i | i | i
Cc1[nH]n2c(=O)c3c(nc2c1-c1ccc(Cl)cc1)CCC3 | i | 25.1µM | i | i | i | i
CN(C(=S)NC(=O)C12CC3CC(CC(C3)C1)C2)c1ccc(O)cc1 | i | i | i | i | 18µM | i
Cc1ccc(OCC(=O)Nc2cc(-c3nc4cc(Cl)ccc4o3)ccc2C)c(C)c1 | nt | i | nt | nt | nt | i

Screening results from PubChem.
